Rows were chosen to be rich in hits. Some 9.5% of all compounds tested hit in one or more screens of this group.
NS1 inh: inhibitors of influenza NS1 protein function; Potency, µM (series often up to 46.1 µM), for the others: top-dose activity, positive = more growth; 270,000 tested, 0.4% active; AID 2326; note: actives are rising curves; nearly all actives have a fitted effect of over 50% in size
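Growth recovery, yeast-based: influenza A NS1 expressed in S. cerevisiae causes slow growth, and suppressors are detected by OD600. The parent strain without NS1 is used as positive control.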
SARS PLpro yeast: blocks SARS-CoV papain-like protease in a yeast assay | S. cerevisiae expressing SARS-CoV PLpro, growth rescue | Potency, µM (top dose mostly 32.9 µM), for the others: top-dose activity, positive = growth rescue, hits mostly activators | 330,000 tested, 0.19% active; note: 0% is about no effect; nearly all actives have a fitted effect of over 55% in size
Pf growth 96h: inhibits malaria parasite growth, 96 h | P. falciparum luciferase reporter growth, 96 h | Potency, µM (doses to about 28.7 µM), without a hit: top-dose activity change, negative = inhibition, actives largely listed as inhibitors | 320,000 tested, 6.9% active | AID 504834; active = well fitted inhibition curve with a large enough effect; inconclusive = small, poorly fitted or top-dose-only effect, or another doubt; inactive = no such curve, though single readings can be large or run the other way; note: % is set by controls: 0 for no effect and ±100 for the full control effect
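Luminescence readout: decreased luciferase signal marks inhibited growth of reporter-expressing P. falciparum in infected red cells (2% hematocrit, 0.05% parasitemia final), exposed to compound two generations (96 h, 37 C, 5% CO2).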
Pf growth 48h: inhibits P. falciparum growth in the first generation, 48 h | P. falciparum luciferase growth in erythrocytes, 48 h | Potency, µM (doses to about 28.7 µM), for inactives: at the highest dose activity change, negative = inhibition, actives largely listed as inhibitors | 310,000 tested, 5.9% active; active = well fitted inhibition curve with a large enough effect; inconclusive = small, poorly fitted or top-dose-only effect, or another doubt; inactive = no such curve, though single readings can be large or run the other way; note: % is set by controls: 0 for no effect and ±100 for the full control effect
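Parasite viability was followed by luminescence of a genomically integrated firefly luciferase. Cultures held 0.1% parasitemia at 2% hematocrit (final), incubated under 5% CO2 at 37 C.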
RE007 growth inh: less growth of the S. pombe RE007 Vpr strain | Potency, µM (titrated, usually from 92.2 µM), without a hit: at the top dose activity change, negative = less growth, actives largely listed as inhibitors | 360,000 tested, 0.21% active | S. pombe RE007 Vpr strain, BacTiter-Glo ATP luminescence, 24 h; active = well fitted falling curve with a large enough effect; inconclusive = small, poorly fitted or top-dose-only effect; inactive = no such curve, though single readings can be large or run the other way; note: % is set by controls: 0 for no effect and ±100 for the full control effect; nearly all actives have a fitted effect of over 50% in size
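Fission yeast strain RE007, carrying one chromosomally integrated HIV-1 vpr copy, was seeded at OD 0.01 in PMG+AL medium with 23 nL pinned compound. After 24 h at 30 °C and 99% humidity, viability was read by BacTiter-Glo luminescence.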
Numbers without * were called inactive; ? = inconclusive; . = no result shown; [ ] = remark or other dose. Unless noted, calls come from the whole dose curve. Potency is the fitted concentration of half-maximal effect.

SMILES | NS1 inh | SARS PLpro yeast | Pf growth 96h | Pf growth 48h | RE007 growth inh
CCN(C(=O)COC(=O)c1ccccc1NCCO)c1cccc2ccccc12 | . | . | 10µM* | ? | -5%
COc1ccc(CN2CC3CC(C2)c2cccc(=O)n2C3)cc1OC (stereo not drawn) | 9% | -6% | ? | 2% | 5%
CC1=CCC2COC(c3ccc[n+](Cc4ccccc4)c3)C1C2 (stereo not drawn) | 1% | -7% | -24% | 1.5µM* | -15%
O=C(Cn1cnc2c(NC(=O)OCc3ccccc3)ncnc21)NCCN1CCOCC1 | . | -3% | 27% | 23% | -8%
COc1ccc(C2(O)CC3CCC(C2)N3c2cc(C)nc(-c3ccccc3)n2)cc1 (stereo not drawn) | -33% | -16% | . | 12µM* | -19%
O=[N+]([O-])c1ccc(CNCc2cc(Cl)ccc2O)cc1 | . | 2% | ? | 12µM* | -14%
O=C(NCCC1=CCCCC1)C1CCC(CNc2c(N3CCCCC3)c(=O)c2=O)CC1 (stereo not drawn) | 1% | -2% | ? | 9.3µM* | -4%
NNC(=O)CP(=O)(c1ccccc1)c1ccccc1 | . | . | 15% | -23% | 0%
C=C(CC1([C@@H](NP(=O)(c2ccccc2)c2ccccc2)[C@H]2C[C@@H]2CCCC)CC1)c1ccccc1 | 12% | 10% | 9.3µM* | 5.9µM* | -3%
CCOc1ccc(-n2c(SCC(N)=O)nc3sc4c(c3c2=O)CCN(C)C4)cc1 | -2% | 0% | 0.66µM* | 1.5µM* | 1%
O=C(Nc1ccc(F)cc1F)c1cccn1-c1ncc(C(F)(F)F)cc1Cl | -13% | -2% | ? | ? | -23%
O=C(OC(C(=O)NCc1ccccc1)c1ccccc1F)c1ccco1 (stereo not drawn) | 4% | -8% | -3% | 35% | 22%
O=C(c1ccc(NS(=O)(=O)c2ccc3[nH]c(=O)[nH]c3c2)cc1)N1CCN(c2ccccc2O)CC1 | . | 0% | ? | 3% | 5%
Oc1ccccc1N=Nc1nc(-c2ccccc2)c(-c2ccccc2)[nH]1 | -128% | -42% | 2.1µM* | . | 13%
CC(C)CNC(=O)C(=O)Nc1ccc2c(c1)N(S(=O)(=O)c1cccs1)CCC2 | . | -3% | 10µM* | ? | 28%
Nc1ccc(S(=O)(=O)NCc2ccccc2)cc1 | . | . | -5% | -3% | .
COC(=O)C1=C(c2cccc(OCc3ccccc3)c2)C[C@@H]2CC[C@H]1N2C(=O)NCc1ccc(OC)c(OC)c1 | . | -4% | ? | ? | 0%
O=C(O)c1ccccc1C(=O)OCCCCOC(=O)c1ccccc1C(=O)O | 4% | -1% | 15µM* | -5% | -11%
COC(=O)c1ccc(NC(=O)C(=O)N2CCN(C(=S)Nc3ccccc3OC)CC2)cc1 | 12% | -1% | ? | 19% | 0%
CCn1c(N2CCN(CC(=O)c3c(C)n(C)c4ccccc34)CC2)nc2c1c(=O)[nH]c(=O)n2C | -12% | -14% | 1.3µM* | . | -9%
Cc1ccc(S(=O)(=O)NC(=O)c2ccc(-c3ccc(-c4ccccc4)cc3)o2)c(C)c1 | -44% | -62% | -13% | -1% | .
COc1ccccc1CNC(=O)CCC(=O)N1Cc2cccc(OC)c2Oc2ncccc21 | 4% | 14% | 9.3µM* | 0% | -5%
O=C(C1CCC1)N1CCC(c2nc3c(nnn3Cc3c(F)cccc3Cl)c(=O)[nH]2)CC1 | -2% | -3% | 56% | 13µM* | 0%
COc1ccccc1NC(=O)CCNC(=O)c1ccc(C)cc1 | 22% | 4% | 2% | 1% | 3%
Cc1cc(C)n(-c2nc3ccccc3c(=O)n2OCC(C)C)n1 | -1% | 1% | 8% | 18% | 14%
SMILES | NS1 inh | SARS PLpro yeast | Pf growth 96h | Pf growth 48h | RE007 growth inh
Cn1nc(-c2ccc(C(=O)NC3CCCCC3)cc2)c2ccccc2c1=O | 1% | -2% | 2% | 5.2µM* | 14%
N/C(=N/OC(=O)c1ccccc1Cl)c1nonc1N | . | 0% | -10% | 57% | 28µM*
CN1C[C@@H]2[C@@H]3C(=O)N(C)C(=O)[C@@H]3[C@](C)(C1=O)N2C(=O)c1ccc(C(F)(F)F)cc1 | . | . | . | . | 10%
Oc1c(Cl)cc(Cl)cc1CN1CCN(Cc2ccccc2)CC1 | -14% | -4% | 0.74µM* | 1.2µM* | 6%
COc1ccccc1C1C(C(=O)NCc2ccccc2)=C(C)Nc2ncnn21 (stereo not drawn) | 0% | 0% | 7% | 0% | -3%
Oc1ccc(N=Nc2cccc(C(F)(F)F)c2)cc1C=Nc1ccc(N2CCOCC2)cc1 | 11% | 0% | 3.3µM* | ? | 2%
Cc1cccc(-c2nc3c(c(SCC(N)=O)n2)CCCC3)c1 | -3% | -3% | 20% | -12% | -3%
Cc1ccc(-c2nnc(SCC(=O)NCC3CCCO3)nc2-c2ccc(C)cc2)cc1 (stereo not drawn) | . | 9% | ? | 15µM* | 13%
COC(=O)C1=C(C)NC(C)=C(C(=O)OC)C1c1ccc(C)o1 | -2% | 1% | 10% | -8% | 1%
CCCC(=O)Nc1nnc(SCC(=O)Nc2ccc(OCC)cc2)s1 | . | . | . | . | -4%
CCCN1CCN(S(=O)(=O)c2ccc(-c3cc(C)no3)s2)CC1 | 8% | 9% | ? | -1% | -3%
COc1ccc(NC(=O)c2cc3n(n2)C(C(F)(F)F)CC(c2ccco2)N3)cc1 (stereo not drawn) | -5% | 5% | 25% | ? | 21%
CN(C)CCSc1nc(-c2ccccc2)nc2c1CCC2 | 1% | -12% | ? | -22% | -5%
O=C(/C=C\c1ccccc1)Oc1cccc2cccnc12 | . | -2% | 5.9µM* | ? | ?
Cc1ccc(S(=O)(=O)N2CCCCC2)cc1 | 1% | 1% | 18% | . | 25%
Cc1ccccc1OCC1Cn2c(nc3c2c(=O)n(C)c(=O)n3C)O1 (stereo not drawn) | -2% | -6% | 0% | 9% | 10%
COC(=O)C1=C(c2ccc(F)cc2OCc2ccccc2)C[C@@H]2CC[C@H]1N2C(=O)NCc1ccc(C)cc1 | . | -3% | ? | 9.3µM* | -3%
COc1cccc(CN(C)CC(O)COc2cc(Cl)ccc2Cl)c1 (stereo not drawn) | -1% | -1% | ? | 10µM* | 3%
CC(C)(C)NNC(=S)Nc1cccc(F)c1 | -4% | 0% | 8.3µM* | 10µM* | -2%
COc1ccccc1NC(=S)N(CCc1nc2cc(C)c(C)cc2[nH]1)Cc1cccnc1 | -18% | -7% | ? | 10µM* | 1%
O=C(NC1CCOCC1)C1CCC(=O)N(CCc2cccc(F)c2)C1 (stereo not drawn) | 7% | 7% | ? | -5% | 25%
COc1cccc(C2(O)C(=O)Nc3ccccc32)c1 (stereo not drawn) | 4% | -2% | 26% | -18% | -1%
Cc1ccc(OCCNC(=O)CCc2ccccc2)cc1C | . | . | . | . | 4%
c1ccc2c(NCCc3c[nH]c4ccccc34)c3ccccc3nc2c1 | -2% | 0% | 3.3µM* | 0.59µM* | .
Cc1cccc2c1ncc1c(=O)n(-c3ccccc3)[nH]c12 | 2% | 0% | ? | -11% | 11%
O=C(O)c1cc(=O)[nH]c2ccccc12 | . | . | . | . | 0%
